High-throughput results (PubChem BioAssay)
TDP1 cell CPT: DT40-hTDP1 cell growth loss with CPT | chicken DT40 Tdp1-/-;hTDP1 cells + 20 nM CPT, ATP luminescence, 48 h | Potency, µM (series often up to 46.2 µM), without a hit: at the top dose activity change, negative = growth inhibition, hits mostly inhibitors | 420,000 tested, 12% active | AID 686979; note: potency is the fitted concentration of half-maximal effect; % is set by controls: 0 for no effect and ±100 for the full control effect; nearly all actives have a fitted effect of over 55% in size
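Chicken DT40 Tdp1-/- cells complemented with human TDP1, 400 cells/well, exposed to compounds plus 20 nM camptothecin for at least 48 h at 37 C; viability read as ATP content by CellTiter-Glo luminescence.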
ASM inhibitor: blocks human secretory acid sphingomyelinase. AID 504937. placental ASM, HMU-PC fluorogenic substrate, 60 min. 340,000 tested, 0.006% active. P17405. Potency, µM (titrated, usually from 57.5 µM), for inactives: at the top dose activity change, negative = inhibition, most hits filed as inhibitors; note: potency is the fitted concentration of half-maximal effect
Target sequence (P17405 47-631 limits assumed): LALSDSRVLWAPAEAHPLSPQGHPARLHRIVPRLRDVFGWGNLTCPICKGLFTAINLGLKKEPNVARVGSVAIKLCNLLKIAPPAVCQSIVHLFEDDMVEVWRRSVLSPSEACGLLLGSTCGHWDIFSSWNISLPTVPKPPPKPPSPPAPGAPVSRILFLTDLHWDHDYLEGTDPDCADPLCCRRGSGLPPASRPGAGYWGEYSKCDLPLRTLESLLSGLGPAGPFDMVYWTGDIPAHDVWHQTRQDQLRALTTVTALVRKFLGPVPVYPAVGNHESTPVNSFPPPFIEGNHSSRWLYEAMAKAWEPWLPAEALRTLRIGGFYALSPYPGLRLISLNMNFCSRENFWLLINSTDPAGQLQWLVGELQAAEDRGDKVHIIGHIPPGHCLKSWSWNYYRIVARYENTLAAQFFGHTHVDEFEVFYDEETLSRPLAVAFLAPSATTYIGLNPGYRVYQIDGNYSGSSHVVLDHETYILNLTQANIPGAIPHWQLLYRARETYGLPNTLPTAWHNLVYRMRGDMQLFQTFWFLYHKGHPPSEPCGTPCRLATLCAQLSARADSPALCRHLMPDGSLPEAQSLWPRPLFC
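Human placenta-derived ASM preincubated with compound 10 min at room temperature, then reacted with 9 uM (final) fluorogenic HMU-PC substrate for 60 min at 37 C. Stop solution raises pH to 10; fluorescence read at Ex 386/Em 447 nm.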
IL-1B inflam inh: inflammasome signaling inhibition, IL-1 beta readout; 360,000 tested, 4.7% active; THP-1 LPS/ATP IL-1B secretion, AlphaLISA, 16 h; stronger effect = lower value; activity change, % at 57.5 µM; in the data active = activity change below about -50%; inconclusive = mostly about -30% to -49%; note: % is set by controls: 0 for no effect and ±100 for the full control effect
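THP-1 cells pretreated 1 hr with compounds (up to 57.5 uM final), then stimulated with LPS (250 ng/mL final) plus ATP (1.25 mM final); secreted IL-1B measured by AlphaLISA after 16 hr, decreased signal indicating inhibition.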
TGFb inhibitor: TGF-b pathway inhibition; HepG2 CAGA-GFP TGF-b/SMAD3 reporter, GFP fluorescence, 18 h; TGF-beta stimulated, 500 pg/mL final; Potency, µM (series often up to 46.1 µM), for the others: at the top dose activity, negative = inhibition, actives largely listed as inhibitors; 410,000 tested, 1.2% active; note: potency is the fitted concentration of half-maximal effect; % is set by controls: 0 for no effect and ±100 for the full control effect; nearly all actives have a fitted effect of over 65% in size
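Using HEPG2 CAGA-GFP reporter cells at 1000 cells/well, we pinned test compounds, stimulated with recombinant TGF-beta (500 pg/mL final) and measured total well GFP after 18 h.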
TDP1 cell noCPT: qHTS for Inhibitors of human tyrosyl-DNA phosphodiesterase 1 (TDP1): qHTS in cells in absence of CPT; DT40 Tdp1-/- hTDP1 cells, no CPT, ATP luminescence, 48 h; Potency, µM (top dose mostly 46.2 µM), inactives show top-dose activity change, negative = growth inhibition, actives largely listed as inhibitors; 420,000 tested, 15% active; note: potency is the fitted concentration of half-maximal effect; % is set by controls: 0 for no effect and ±100 for the full control effect; nearly all actives have a fitted effect of over 55% in size
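DT40 Tdp1-/-;hTDP1 cells, no CPT (DMSO vehicle only), 400 cells/well; compounds pin-transferred; ≥48 hr, 37 °C; CellTiter-Glo 30 min RT dark, luminescence read.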
HepG2 tox: kills HepG2 cells in TGF-b inhibitor counter-screen; HepG2 CAGA-GFP viability, ATP luminescence, 18 h; Potency, µM (top dose mostly 46.1 µM), without a hit: at the highest dose activity change, negative = cytotoxicity, actives largely listed as cytotoxic; 410,000 tested, 0.76% active; note: potency is the fitted concentration of half-maximal effect
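CellTiter-Glo luminescence gave cytotoxicity after 18 hours at 37 degrees C. The cells were HepG2 CAGA-GFP in 1% FBS DMEM, stimulated with 500 pg/mL TGF-beta after compound addition. %Activity was normalised to no-cell wells (complete cell-killing) and DMSO (no toxicity), and curves were fitted and classified.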
Starred values were filed as active, the others as inactive. Compounds with a hit are over-represented: about 19% of the library has one in this group of screens. Unless noted, calls come from the whole dose curve; as a rule, active = well fitted curve in the direction sought with a large enough effect; inconclusive = small, poorly fitted or top-dose-only effect, or another doubt; inactive = no such curve, though single readings can be large; an effect the other way counts as inactive or inconclusive.

`O=c1cc(-c2ccccc2Cl)oc2c([N+](=O)[O-])c(O)cc(O)c12` gave TDP1 cell CPT 23µM*, ASM inhibitor 2%, IL-1B inflam inh -74*, TGFb inhibitor 13µM*, TDP1 cell noCPT 26µM* and HepG2 tox -6%.
For COc1ccc(-c2ccc(C(=O)N3CCOCC3)c3occc23)c(C)c1 the results were TDP1 cell CPT 15µM*, IL-1B inflam inh 16, TGFb inhibitor 31%, TDP1 cell noCPT 18µM* and HepG2 tox 9%.
For COc1ccc(NC(=O)C(=O)c2cn(CC(=O)N3CCCC3)c3ccccc23)cc1 the results were TDP1 cell CPT 0.41µM*, ASM inhibitor -10%, IL-1B inflam inh 125, TGFb inhibitor inconclusive, TDP1 cell noCPT 0.23µM* and HepG2 tox -17%.
`COc1cc(/C=C2\CC/C(=C\c3cc(OC)c(OC)c(OC)c3)C2=O)cc(OC)c1OC` gave TDP1 cell CPT inconclusive, ASM inhibitor -13%, IL-1B inflam inh -60*, TGFb inhibitor inconclusive, TDP1 cell noCPT 10µM* and HepG2 tox 8%.
Screening CCc1ccc(NC(=O)c2cc3sc(Cl)cc3n2C)cc1 returned TDP1 cell CPT inconclusive, TGFb inhibitor 4%, TDP1 cell noCPT inconclusive and HepG2 tox -26%.
Screening COc1ccc(/C=N/NC(=O)c2nnn(-c3nonc3N)c2C)cc1OC returned TDP1 cell CPT inconclusive, IL-1B inflam inh -4, TGFb inhibitor -1%, TDP1 cell noCPT -9% and HepG2 tox 4%.
`COc1cc(OC)c(OC)cc1CN1CCc2nc(N3CCN(c4ncccn4)CC3)ncc2C1` gave TDP1 cell CPT 16µM*, TGFb inhibitor inconclusive, TDP1 cell noCPT 23µM* and HepG2 tox -21%.
Screening CCOC(=O)C1CCCN(CCC(=O)Nc2c(C(=O)OC)[nH]c3cc(OC)ccc23)C1 (stereo not drawn) returned TDP1 cell CPT 1%, ASM inhibitor 0%, IL-1B inflam inh 19, TGFb inhibitor -3%, TDP1 cell noCPT -8% and HepG2 tox -35%.
`COc1cc(OC)c(OC)cc1/C=C/c1nc2cc3ccccc3cc2c(=O)n1-c1ccc(Cl)cc1` gave TDP1 cell CPT 13µM*, TGFb inhibitor inconclusive, TDP1 cell noCPT 16µM* and HepG2 tox -26%.
Screening N#Cc1ccc(OCC(=O)N2CCN(S(=O)(=O)c3ccc(Cl)s3)CC2)cc1 returned TDP1 cell CPT 16µM*, ASM inhibitor 0%, IL-1B inflam inh inconclusive, TGFb inhibitor inconclusive, TDP1 cell noCPT inconclusive and HepG2 tox -20%.
For O=C(COC(=O)c1cccnc1Cl)Nc1ccc2c(c1)OCCO2 the results were TDP1 cell CPT -13%, ASM inhibitor 3%, IL-1B inflam inh 3, TGFb inhibitor 10%, TDP1 cell noCPT -9% and HepG2 tox 2%.
For O=C(NC1CCN(C(=S)Nc2ccc(F)cc2)CC1)C1CCCCC1 the results were TDP1 cell CPT 1%, ASM inhibitor -1%, IL-1B inflam inh 20, TGFb inhibitor 6%, TDP1 cell noCPT 5% and HepG2 tox -3%.
For CC(C)CC(NC(=O)OCC1c2ccccc2-c2ccccc21)C(=O)O (stereo not drawn) the results were TDP1 cell CPT -3% and TDP1 cell noCPT 22%.
`COc1ccc(C(=O)OCC(=O)Nc2ccc(Cl)c(C(F)(F)F)c2)c(OC)c1OC` gave TDP1 cell CPT 21µM*, ASM inhibitor -12%, IL-1B inflam inh -20, TGFb inhibitor inconclusive, TDP1 cell noCPT 21µM* and HepG2 tox -37%.
Screening CCCCCc1ccc(OCCOCCn2c[n+](C)c3ccccc32)c(CCCCC)c1 returned TDP1 cell CPT 2.3µM*, ASM inhibitor -25%, IL-1B inflam inh -94*, TGFb inhibitor inconclusive, TDP1 cell noCPT 2.1µM* and HepG2 tox -113%.
Cn1c(CNC(=O)c2ccccc2)nnc1SCC(=O)Nc1nccs1 was read as TDP1 cell CPT 15µM*, ASM inhibitor 2%, IL-1B inflam inh 33, TGFb inhibitor -2%, TDP1 cell noCPT inconclusive and HepG2 tox 0%.
Cc1ccc(Cn2c(NCCc3ccccc3)nc3c2c(=O)n(C)c(=O)n3C)cc1 was read as TDP1 cell CPT 6.5µM*, ASM inhibitor -11%, IL-1B inflam inh inconclusive, TGFb inhibitor -14%, TDP1 cell noCPT 8.2µM* and HepG2 tox -27%.
`CCc1nnc(NC(=O)CSc2nnc(C(C)NC(=O)c3ccccc3)n2C)s1` (stereo not drawn) gave TDP1 cell CPT -2%, ASM inhibitor -2%, IL-1B inflam inh -2, TGFb inhibitor 11%, TDP1 cell noCPT -6% and HepG2 tox -13%.
For CC(=O)N[C@H]1[C@H]([C@H](O)[C@H](O)CO)OC(C(=O)O)=C[C@@H]1N=C(N)N the results were TDP1 cell CPT -20% and TDP1 cell noCPT -16%.
`CNC(=O)c1ccccc1NC(=O)c1cccc(S(=O)(=O)N2CCC(C)CC2)c1` gave TDP1 cell CPT 21µM*, ASM inhibitor -9%, IL-1B inflam inh -4, TGFb inhibitor inconclusive, TDP1 cell noCPT 16µM* and HepG2 tox -18%.
C=C(C)C(=O)Nc1cccnc1Oc1ccc(F)cc1F was read as TDP1 cell CPT -1%, ASM inhibitor 0%, IL-1B inflam inh 14, TGFb inhibitor inconclusive, TDP1 cell noCPT 1% and HepG2 tox -17%.
`O=[N+]([O-])c1ccc(OCC(O)CNCCNc2nccc(C(F)(F)F)n2)cc1` (stereo not drawn) gave TDP1 cell CPT -26%, ASM inhibitor -4%, IL-1B inflam inh inconclusive, TGFb inhibitor inconclusive, TDP1 cell noCPT inconclusive and HepG2 tox -10%.
CC(C)C(CO)N1CCN(Cc2ccccc2)CCC1=O (stereo not drawn) was read as TDP1 cell CPT 3%, ASM inhibitor 3%, IL-1B inflam inh -15, TGFb inhibitor -33%, TDP1 cell noCPT -2% and HepG2 tox -4%.
O=C(N/N=C/c1ccccc1C(=O)O)c1ccccc1Br was read as TDP1 cell CPT 19%, ASM inhibitor 4%, IL-1B inflam inh 12, TGFb inhibitor -1%, TDP1 cell noCPT -3% and HepG2 tox -5%.
